In PubChem BioAssay (NCATS):
Values joined by “and” are separate entries in the source; they are usually repeats but may differ in a detail not shown here. Identical values can stand only once. Inconclusive results are not listed. Active and inactive are the calls of the source. Unless noted, calls come from the whole dose curve; as a rule, active = well fitted activation curve with a large enough effect; inconclusive = small, poorly fitted or top-dose-only effect; inactive = flat fitted curve, though single readings scatter.

System: not listed separately
Assay: qHTS assay for small molecule disruptors of the mitochondrial membrane potential - 1 hr assay (AID 651754; calls by dose curve; note: nearly all actives have a fitted effect of over 35% in size; note: potency is the fitted concentration of half-maximal effect; for ratio change, negative = depolarisation: % is set by controls: 0 for no effect and ±100 for the full control effect)
Details: series mostly up to 92.2 µM; ratio change, negative = depolarisation: at the top concentration
Method in brief: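 In this qHTS format, a 1 hr compound treatment of HepG2 cells precedes Mito-MPS staining, and membrane potential is judged from aggregate (red) against monomer (green) fluorescence intensity.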

| SMILES | Potency | ratio change, negative = depolarisation |
| --- | --- | --- |
| CCCCC(CC)COC(=O)c1ccc(N(C)C)cc1 (stereo unspecified) | 7.5 µM (active) |  |
| COc1ccc(C(Cl)=C(c2ccc(OC)cc2)c2ccc(OC)cc2)cc1 | 15 µM (active) |  |
| C=C[C@H]1CN2CC[C@H]1C[C@@H]2[C@@H](O)c1ccnc2ccc(OC)cc12 |  | 2.03% (inactive) |
| Oc1c(Cl)cc(Cl)c(Cl)c1Cc1c(O)c(Cl)cc(Cl)c1Cl | 2.98 µM (active) |  |
| COc1cc([C@H]2Oc3cc([C@H]4Oc5cc(O)cc(O)c5C(=O)[C@@H]4O)ccc3O[C@@H]2CO)ccc1O | 18.8 µM (active) |  |
| NCCNc1cccc2ccccc12 |  | 12.5% (inactive) |

System: not listed separately
Assay: qHTS assay for small molecule disruptors of the mitochondrial membrane potential - 5 hr assay (AID 651755; calls by dose curve; note: nearly all actives have a fitted effect of over 40% in size; note: potency is the fitted concentration of half-maximal effect; for ratio change, negative = disruption: % is set by controls: 0 for no effect and ±100 for the full control effect)
Details: JC-1-type ratio dye; series mostly up to 92.2 µM; ratio change, negative = disruption: at the top concentration
Method in brief: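 Membrane-potential dye readout: red aggregate (540 ex/590 em) versus green monomer (490 ex/535 em) fluorescence after 30 min dye loading, following 5 hr compound exposure at 37C of overnight-plated HepG2 cells.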

| SMILES | ratio change, negative = disruption | Potency |
| --- | --- | --- |
| CCCCC(CC)COC(=O)c1ccc(N(C)C)cc1 (stereo unspecified) | -26.2% (inactive) |  |
| COc1ccc(C(Cl)=C(c2ccc(OC)cc2)c2ccc(OC)cc2)cc1 |  | 18.8 µM (active) |
| C=C[C@H]1CN2CC[C@H]1C[C@@H]2[C@@H](O)c1ccnc2ccc(OC)cc12 | -8.68% (inactive) |  |
| Oc1c(Cl)cc(Cl)c(Cl)c1Cc1c(O)c(Cl)cc(Cl)c1Cl |  | 3.35 µM (active) |
| COc1cc([C@H]2Oc3cc([C@H]4Oc5cc(O)cc(O)c5C(=O)[C@@H]4O)ccc3O[C@@H]2CO)ccc1O |  | 26.6 µM (active) |

Biological target: Tumor necrosis factor (Homo sapiens) (UniProt P01375)
Sequence (P01375 whole entry, looked up): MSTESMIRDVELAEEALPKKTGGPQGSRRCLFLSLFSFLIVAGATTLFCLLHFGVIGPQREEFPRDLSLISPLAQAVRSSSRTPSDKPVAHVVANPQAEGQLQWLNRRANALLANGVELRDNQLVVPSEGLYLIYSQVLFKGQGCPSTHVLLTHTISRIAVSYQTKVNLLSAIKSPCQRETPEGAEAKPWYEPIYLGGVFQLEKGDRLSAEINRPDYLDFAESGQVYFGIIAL
Assay: qHTS assay to identify small molecules that stimulate Tumor Necrosis Factor-alpha (TNF-alpha) secretion (AID 651757; active = well fitted curve in the direction sought with a large enough effect in the signal ratio; the % refers to the signal ratio; note: 0% is about no effect)
Details: Human cells, HTRF 665/615 ratio; series mostly up to 92.2 µM; activation (TNF-alpha secretion): at the top concentration
Method in brief: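 Using 3000 THP-1 cells per well, compounds and controls were applied for 17 hrs at 37 C. Detection followed with two labeled anti-TNF-alpha antibodies (cryptate donor, XL665 acceptor) for 3 hr at room temperature, measured by TR-FRET.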

| SMILES | activation (TNF-alpha secretion) |
| --- | --- |
| CCCN(CCC)S(=O)(=O)c1ccc(C(=O)O)cc1 | -0.142% (inactive) |
| CCCCC(CC)COC(=O)c1ccc(N(C)C)cc1 (stereo unspecified) | 2.44% (inactive) |
| CCOc1ccc(NC(C)=O)cc1 | 0.644% (inactive) |
| COc1ccc(C(Cl)=C(c2ccc(OC)cc2)c2ccc(OC)cc2)cc1 | 0.264% (inactive) |
| C=C[C@H]1CN2CC[C@H]1C[C@@H]2[C@@H](O)c1ccnc2ccc(OC)cc12 | 0.189% (inactive) |
| COc1ccc(C(=O)c2ccccc2)c(O)c1 | 0.418% (inactive) |
| C/C=C/c1ccc(O)c(OC)c1 | -0.0686% (inactive) |
| CCOc1ccccc1C(N)=O | 0.205% (inactive) |
| OC[C@H]1O[C@@H]2O[C@H]3[C@H](O)[C@@H](O)[C@@H](O[C@H]4[C@H](O)[C@@H](O)[C@@H](O[C@H]5[C@H](O)[C@@H](O)[C@@H](O[C@H]6[C@H](O)[C@@H](O)[C@@H](O[C@H]7[C@H](O)[C@@H](O)[C@@H](O[C@H]8[C@H](O)[C@@H](O)[C@@H](O[C@H]1[C@H](O)[C@H]2O)O[C@@H]8CO)O[C@@H]7CO)O[C@@H]6CO)O[C@@H]5CO)O[C@@H]4CO)O[C@@H]3CO | 0.443% (inactive) |
| NC(=O)c1ccccc1O | 0.529% (inactive) |
| Oc1ccc(Cl)cc1Cc1cc(Cl)ccc1O | -0.0166% (inactive) |

System: not listed separately
Assay: qHTS assay for environmental chemicals that activate the Aryl hydrocarbon Receptor (AhR) signaling pathway (AID 651777); note: nearly all actives have a fitted effect of over 15% in size; note: potency is the fitted concentration of half-maximal effect; for activation: % of control where 0% means no effect
Details: 1A2-DRE human hepatoma cells, luciferase, 24 h; activation: active compounds read high
Method in brief: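 Luminescence (One-Glo, 30 min, room temperature) reports AhR-driven luciferase in stably transfected human hepatoma cells bearing DRE and CYP1A2 promoter. Cells (1,200/well) were treated with compound for 24 hr at 37 C in qHTS format.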

| SMILES | Potency | activation |
| --- | --- | --- |
| C=C[C@@]1(C)CC(=O)[C@]2(O)[C@@]3(C)[C@@H](O)CCC(C)(C)[C@@H]3[C@H](O)[C@H](OC(C)=O)[C@@]2(C)O1 | 17.8 µM (active) |  |
| CCCN(CCC)S(=O)(=O)c1ccc(C(=O)O)cc1 |  | -1.19% (inactive) and -0.648% (inactive) |
| C#C[C@]1(O)CC[C@H]2[C@@H]3CCC4=Cc5oncc5C[C@]4(C)[C@H]3CC[C@@]21C |  | 0.604% (inactive) |
| CCCCCCCCCCCCCC(=O)OC(C)C |  | -0.593% (inactive) |
| CCCCC(CC)COC(=O)c1ccc(N(C)C)cc1 (stereo unspecified) |  | 8.87% (inactive) and 0.16% (inactive) |
| CCOc1ccc(NC(C)=O)cc1 |  | 1.23% (inactive) and 0.542% (inactive) |
| CCCCCCCC/C=C\CCCCCCCCN |  | -0.319% (inactive) |
| CCCCCCCCCCCCCCCCO |  | 1.7% (inactive) |
| COc1ccc(C(Cl)=C(c2ccc(OC)cc2)c2ccc(OC)cc2)cc1 |  | -0.915% (inactive) |
| O=C(O)c1ccc(S(=O)(=O)N(Cl)Cl)cc1 |  | 0.0057% (inactive) |
| CC(C)(C)CC(C)(C)c1ccc(O)c(-n2nc3ccccc3n2)c1 |  | 5.11% (inactive) |
| CC1(C)OC[C@@H]2O[C@@]3(C(=O)O)OC(C)(C)O[C@H]3[C@@H]2O1 |  | 1.2% (inactive) |
| C=C[C@H]1CN2CC[C@H]1C[C@@H]2[C@@H](O)c1ccnc2ccc(OC)cc12 |  | 4.17% (inactive) |
| COc1ccc(C(=O)c2ccccc2)c(O)c1 |  | 8.63% (inactive) and 11.4% (inactive) |
| C/C=C/c1ccc(O)c(OC)c1 |  | 3.77% (inactive) and 1.82% (inactive) |
| Oc1c(Cl)cc(Cl)c(Cl)c1Cc1c(O)c(Cl)cc(Cl)c1Cl |  | 3.13% (inactive) and 3.58% (inactive) |
| CCCCCCCCCCCCCCCC(=O)O |  | 0.499% (inactive) |
| CCCCCCCCOc1ccc(C(=O)c2ccccc2)c(O)c1 |  | -9.5% (inactive) |
| CCOc1ccccc1C(N)=O |  | 0.471% (inactive) |
| COc1cc([C@H]2Oc3cc([C@H]4Oc5cc(O)cc(O)c5C(=O)[C@@H]4O)ccc3O[C@@H]2CO)ccc1O |  | 0.406% (inactive) |
| NCCNc1cccc2ccccc12 | 39.8 µM (active) |  |
| CCCCOC(=O)CC(CC(=O)OCCCC)(OC(C)=O)C(=O)OCCCC |  | 0.777% (inactive) |
| NC(=O)c1ccccc1O |  | 2.51% (inactive) |
| Oc1ccc(Cl)cc1Cc1cc(Cl)ccc1O |  | -1.39% (inactive) and 3.39% (inactive) |
